Test results from article PMC11006913.
Residue numbers refer to the chain shown, from its start.

Key:
Experiment in all cases: PBM; 200 nM protein, PBS
Conditions in all cases: dsDNA, one strand shown
SIX6 [1] = molecular target: T1, SIX6 (Homo sapiens, UniProt O95475 114-200, L167I)
T1 sequence: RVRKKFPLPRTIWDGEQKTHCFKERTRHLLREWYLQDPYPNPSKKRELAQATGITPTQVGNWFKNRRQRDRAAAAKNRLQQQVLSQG

SIX6 [2] = molecular target: T2, SIX6 (Homo sapiens, UniProt O95475 114-200, L143V)
T2 sequence: T1 sequence with L30V, I54L

SIX6 [3] = molecular target: T3, SIX6 (Homo sapiens, UniProt O95475 114-200, H141N)
T3 sequence: T1 sequence with H28N, I54L

SIX6 [4] = molecular target: T4, SIX6 (Homo sapiens, UniProt O95475 114-200, T165P)
T4 sequence: T1 sequence with T52P, I54L

SIX6 [5] = molecular target: T5, SIX6 (Homo sapiens, UniProt O95475 114-200, L167M)
T5 sequence: T1 sequence with I54M

SIX6 [6] = molecular target: T6, SIX6 (Homo sapiens, UniProt O95475 114-200, L143M)
T6 sequence: T1 sequence with L30M, I54L

SIX6 [7] = molecular target: T7, SIX6 (Homo sapiens, UniProt O95475 114-200, L143I)
T7 sequence: T1 sequence with L30I, I54L

SIX6 [8] = molecular target: T8, SIX6 (Homo sapiens, UniProt O95475 114-200, T165G)
T8 sequence: T1 sequence with T52G, I54L

SIX6 [9] = molecular target: T9, SIX6 (Homo sapiens, UniProt O95475 114-200, T139Q)
T9 sequence: T1 sequence with T26Q, I54L

SIX6 [10] = molecular target: T10, SIX6 (Homo sapiens, UniProt O95475 114-200, T165A)
T10 sequence: T1 sequence with T52A, I54L

SIX6 [11] = molecular target: T11, SIX6 (Homo sapiens, UniProt O95475 114-200, L167V)
T11 sequence: T1 sequence with I54V

SIX6 [12] = molecular target: T12, SIX6 (Homo sapiens, UniProt O95475 114-200)
T12 sequence: T1 sequence with I54L

SIX6 [13] = molecular target: T13, SIX6 (Homo sapiens, UniProt O95475 114-200, T165I)
T13 sequence: T1 sequence with T52I, I54L

HOXA2 [14] = molecular target: HOXA2 (Homo sapiens, UniProt O43364 129-215, R185T)
HOXA2 [15] = molecular target: HOXA2 (Homo sapiens, UniProt O43364 129-215, R185K)
HOXA2 [16] = molecular target: HOXA2 (Homo sapiens, UniProt O43364 129-215, Y150S)
HOXA2 [17] = molecular target: HOXA2 (Homo sapiens, UniProt O43364 129-215)
Chain of HOXA2 (Homo sapiens, UniProt O43364 129-215) (O43364 129-215): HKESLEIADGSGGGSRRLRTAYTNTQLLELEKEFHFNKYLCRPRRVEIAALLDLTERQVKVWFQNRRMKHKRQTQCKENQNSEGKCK

Chain of HOXA2 (Homo sapiens, UniProt O43364 129-215, R185T) (O43364 129-215 R185T): as the sequence (O43364 129-215) above, with R57T counted along it
Chain of HOXA2 (Homo sapiens, UniProt O43364 129-215, Y150S) (O43364 129-215 Y150S): as the sequence (O43364 129-215) above, with Y22S counted along it
Chain of HOXA2 (Homo sapiens, UniProt O43364 129-215, R185K) (O43364 129-215 R185K): as the sequence (O43364 129-215) above, with R57K counted along it

Row | Sequence | binding signal (SIX6 [1]) | binding signal (SIX6 [2]) | binding signal (SIX6 [3]) | binding signal (SIX6 [4]) | binding signal (SIX6 [5]) | binding signal (SIX6 [6]) | binding signal (SIX6 [7]) | binding signal (SIX6 [8]) | binding signal (SIX6 [9]) | binding signal (SIX6 [10]) | binding signal (SIX6 [11]) | binding signal (SIX6 [12]) | binding signal (SIX6 [13]) | binding signal (HOXA2 [14]) | binding signal (HOXA2 [15]) | binding signal (HOXA2 [16]) | binding signal (HOXA2 [17])
1 | CCAGACGG | 8.98 upbm affinity estimate (log intensity, higher = more binding, comparable within an allelic series) | 8.84 upbm affinity estimate (log intensity, higher = more binding, comparable within an allelic series) | 8.93 upbm affinity estimate (log intensity, higher = more binding, comparable within an allelic series) | 8.91 upbm affinity estimate (log intensity, higher = more binding, comparable within an allelic series) | 9.05 upbm affinity estimate (log intensity, higher = more binding, comparable within an allelic series) | 9.07 upbm affinity estimate (log intensity, higher = more binding, comparable within an allelic series) | 8.95 upbm affinity estimate (log intensity, higher = more binding, comparable within an allelic series) | 9.01 upbm affinity estimate (log intensity, higher = more binding, comparable within an allelic series) | 9.12 upbm affinity estimate (log intensity, higher = more binding, comparable within an allelic series) | 8.94 upbm affinity estimate (log intensity, higher = more binding, comparable within an allelic series) | 9.01 upbm affinity estimate (log intensity, higher = more binding, comparable within an allelic series) | 9.03 upbm affinity estimate (log intensity, higher = more binding, comparable within an allelic series) | 9.05 upbm affinity estimate (log intensity, higher = more binding, comparable within an allelic series) | – | – | – | –
2 | CTGGCCCA | 8.9 upbm affinity estimate (log intensity, higher = more binding, comparable within an allelic series) | 8.81 upbm affinity estimate (log intensity, higher = more binding, comparable within an allelic series) | 8.95 upbm affinity estimate (log intensity, higher = more binding, comparable within an allelic series) | 8.96 upbm affinity estimate (log intensity, higher = more binding, comparable within an allelic series) | 8.89 upbm affinity estimate (log intensity, higher = more binding, comparable within an allelic series) | 8.86 upbm affinity estimate (log intensity, higher = more binding, comparable within an allelic series) | 8.87 upbm affinity estimate (log intensity, higher = more binding, comparable within an allelic series) | 8.92 upbm affinity estimate (log intensity, higher = more binding, comparable within an allelic series) | 8.93 upbm affinity estimate (log intensity, higher = more binding, comparable within an allelic series) | 8.92 upbm affinity estimate (log intensity, higher = more binding, comparable within an allelic series) | 8.88 upbm affinity estimate (log intensity, higher = more binding, comparable within an allelic series) | 8.94 upbm affinity estimate (log intensity, higher = more binding, comparable within an allelic series) | 8.95 upbm affinity estimate (log intensity, higher = more binding, comparable within an allelic series) | 7.24 upbm affinity estimate (log intensity, higher = more binding, comparable within an allelic series) | 10.3 upbm affinity estimate (log intensity, higher = more binding, comparable within an allelic series) | 10.4 upbm affinity estimate (log intensity, higher = more binding, comparable within an allelic series) | 7.1 upbm affinity estimate (log intensity, higher = more binding, comparable within an allelic series)
3 | GGGGGCCA | 8.93 upbm affinity estimate (log intensity, higher = more binding, comparable within an allelic series) | 8.85 upbm affinity estimate (log intensity, higher = more binding, comparable within an allelic series) | 8.92 upbm affinity estimate (log intensity, higher = more binding, comparable within an allelic series) | 8.83 upbm affinity estimate (log intensity, higher = more binding, comparable within an allelic series) | 9.04 upbm affinity estimate (log intensity, higher = more binding, comparable within an allelic series) | 9.04 upbm affinity estimate (log intensity, higher = more binding, comparable within an allelic series) | 8.87 upbm affinity estimate (log intensity, higher = more binding, comparable within an allelic series) | 8.92 upbm affinity estimate (log intensity, higher = more binding, comparable within an allelic series) | 9.03 upbm affinity estimate (log intensity, higher = more binding, comparable within an allelic series) | 9.09 upbm affinity estimate (log intensity, higher = more binding, comparable within an allelic series) | 9.02 upbm affinity estimate (log intensity, higher = more binding, comparable within an allelic series) | 9.03 upbm affinity estimate (log intensity, higher = more binding, comparable within an allelic series) | 9.05 upbm affinity estimate (log intensity, higher = more binding, comparable within an allelic series) | – | – | – | –
4 | CCGGGCGC | 8.78 upbm affinity estimate (log intensity, higher = more binding, comparable within an allelic series) | 8.67 upbm affinity estimate (log intensity, higher = more binding, comparable within an allelic series) | 8.71 upbm affinity estimate (log intensity, higher = more binding, comparable within an allelic series) | 8.75 upbm affinity estimate (log intensity, higher = more binding, comparable within an allelic series) | 8.72 upbm affinity estimate (log intensity, higher = more binding, comparable within an allelic series) | 8.66 upbm affinity estimate (log intensity, higher = more binding, comparable within an allelic series) | 8.69 upbm affinity estimate (log intensity, higher = more binding, comparable within an allelic series) | 8.73 upbm affinity estimate (log intensity, higher = more binding, comparable within an allelic series) | 8.6 upbm affinity estimate (log intensity, higher = more binding, comparable within an allelic series) | 8.69 upbm affinity estimate (log intensity, higher = more binding, comparable within an allelic series) | 8.69 upbm affinity estimate (log intensity, higher = more binding, comparable within an allelic series) | 8.66 upbm affinity estimate (log intensity, higher = more binding, comparable within an allelic series) | 8.72 upbm affinity estimate (log intensity, higher = more binding, comparable within an allelic series) | – | – | – | –
5 | CCGGGGCC | 9.14 upbm affinity estimate (log intensity, higher = more binding, comparable within an allelic series) | 8.96 upbm affinity estimate (log intensity, higher = more binding, comparable within an allelic series) | 9.12 upbm affinity estimate (log intensity, higher = more binding, comparable within an allelic series) | 8.97 upbm affinity estimate (log intensity, higher = more binding, comparable within an allelic series) | 9.04 upbm affinity estimate (log intensity, higher = more binding, comparable within an allelic series) | 9.04 upbm affinity estimate (log intensity, higher = more binding, comparable within an allelic series) | 9.01 upbm affinity estimate (log intensity, higher = more binding, comparable within an allelic series) | 9.1 upbm affinity estimate (log intensity, higher = more binding, comparable within an allelic series) | 9.26 upbm affinity estimate (log intensity, higher = more binding, comparable within an allelic series) | 9.1 upbm affinity estimate (log intensity, higher = more binding, comparable within an allelic series) | 9.05 upbm affinity estimate (log intensity, higher = more binding, comparable within an allelic series) | 9.09 upbm affinity estimate (log intensity, higher = more binding, comparable within an allelic series) | 9.09 upbm affinity estimate (log intensity, higher = more binding, comparable within an allelic series) | – | – | – | –
